Data as given in the supplement of paper PMC10338343.
± gives the standard deviation.

System: MILI (PIWIL2) piRISC loaded with L1MC piRNA (26 nt)
Assay: pre-steady-state target cleavage rate (min^-1); guide: L1MC piRNA 5'p-UAACUAAAUACUAUGCAAGCUGUAGG; MIWI and MILI are mouse PIWI proteins and EfPiwi is from a freshwater sponge; tags in brackets are library labels; higher = faster piRNA-guided slicing of the target
How it was run: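 The pre-steady-state cleavage rate came from a burst-and-steady-state fit to pooled data from three Cleave-'n-Seq trials, in which uncleaved targets were sequenced and normalised to depth and to weakly complementary targets. Each reaction held 0.1 nM transcribed, DNA-blocked target RNA library and 1 nM active affinity-purified piRISC carrying one synthetic guide, with or without 500 nM GTSF1 partner protein, in HEPES–potassium acetate buffer at 33 °C for 0–8 or 0–960 min. k3 was capped at 0.0001 min^-1.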

[1] = auxiliary factor: 500 nM mouse GTSF1
[2] = auxiliary factor: none (no GTSF1)

| Sequence | pre-steady-state target cleavage rate [1] | pre-steady-state target cleavage rate [2] |
| --- | --- | --- |
| UCCUGGAUCAGCAACCAUAGUAUUUAGUUA | 0.116 ± 0.013 |  |
| UCCUGGAUCAGCUUCCAUAGUUUUUAGUUA | 0.0089 ± 0.0041 |  |
| UCCUGGAUGUGCUUGCAUAGUUUUAAGUUA | 0.0104 ± 0.0059 |  |
| UCCUGGAUGUCGAACGUAAGUUUUAGUUA |  | < 0.0001 |
| UCCUGGAUGUCGAAGCAUAGUCUUUAGUUA | 0.0102 ± 0.0051 |  |
| UCCUGGAACAGCUUGCAUAGUAAUUACAAA | 0.0522 ± 0.019 |  |
| UCCUGGAACAGCUUGCUAAGUAUUUACAAA | 0.0164 ± 0.0066 |  |
| UCCUGGAUGUCGUAGCAUAGUUUUUAGUUA | 0.00685 ± 0.0041 |  |
| UCCUGGAUGUCGAUGCUUAGUAUUUUGUUA | 0.0154 ± 0.0056 |  |
| UCCUGGAUGUCGAUGAAUAGUAUUUAGUUA | 0.00887 ± 0.0033 |  |
| UCCUGGAUGUCGAACGAUAGUAUAAUGUUA |  | < 0.0001 |
| UCCUGGAUGUCCUUGGAAAGUAUUUAGUUA | 0.0226 ± 0.0071 |  |
| UCCUGGAUGUCGAUGCAAAGUAUUAAGUUA | 0.00433 ± 0.0038 |  |
| UCCUGGAUGUCCAUGCUUAGUAUUUAGUUA | 0.0223 ± 0.0087 |  |
| UCCUGGAUGUCGAACGAUUCAAUUUAGUUA |  | < 0.0001 |
| UCCUGGAUGUCGAACCAUAGUAUUUUGUAA |  | < 0.0001 |
| UCCUGGAACAGCUUGCAUAGUAUUUUCUAA | 0.0162 ± 0.0068 |  |
| UCCUGGAUGUCGAACGAUAGUAUGUUAGUUA |  | < 0.0001 |
| UCCUCCUACAGCAUGCAUAGUAUUUUCAAA | 0.138 ± 0.03 |  |
| UCCUGGUACAGCUUGCAUAGUAUUUCGUUA | 0.114 ± 0.037 |  |

| Sequence | pre-steady-state target cleavage rate [1] | pre-steady-state target cleavage rate [2] |
| --- | --- | --- |
| UCCUGGAACAGCUUGCUAAGUAUUUAGAAA | 0.0282 ± 0.01 |  |
| UCCUGCUACUCCUUGCAUAGUAUUUUCAAA | 0.0369 ± 0.013 |  |
| UCCUGGAUGUCCUUGCAUAGUUUUUAGAUA | 0.00584 ± 0.0044 |  |
| UCCUGGAUGUCGAUACAUAGUAUUUAGUUA | 0.0231 ± 0.0046 |  |
| UCCUGGAUGUCGAACCAUAGUAUUGAGUUA |  | < 0.0001 |
| UCCUGGAACAGCAUGCAUAGUAUUUACAAA | 0.182 ± 0.035 |  |
| UCCUGGUACAGCUUGCAUUGUAUUUACAAA | 0.0165 ± 0.0077 |  |
| UCCUGGAACAGCUUGCAUAGUAUAAUCAAA | 0.0568 ± 0.016 |  |
| UCCUGGAUGUCGAACGUUAGUAAUUUGUUA |  | < 0.0001 |
| UCCUGGAUCAGCUUGCAUAGAAUUUUGUUA | 0.038 ± 0.012 |  |
| UCCUGGAACAGCUUGCAUUCUAUUUAGUUA | 0.0609 ± 0.014 |  |
| UCCUGGAUGUCGAACCAUAGUAUUAUCAAA [g7:g15:cont:t1A] | < 0.0001 |  |
| UCCUGGAUGAGCUUGCAUAGUAUAUAGAAA | 0.00651 ± 0.005 |  |
| UCCUGGUACAGCUUGCAUAGUAAUUAGAAA | 0.0664 ± 0.018 |  |
| UCCUGCUACAGCUUCCAUAGUUUUUAGUUA | 0.0226 ± 0.01 |  |
| UCCUGCUACUCGUUGCAUAGUAUUUACAAA | 0.0703 ± 0.016 |  |
| UCCUGGAUGUCGAAGCAUAGUAUUUAGUA | 0.0246 ± 0.008 |  |
| UCCUGGAUGUCGAUGCAUAGUAUUUAGUGUA | 0.149 ± 0.045 |  |
| UCCUGGAUGAGCUUGCAUUGUUUUUAGUUA | 0.0047 ± 0.0044 |  |
| UCCUGGAUGUCGAACGAUAGUAUUUAUGUUA |  | < 0.0001 |

| Sequence | pre-steady-state target cleavage rate [1] | pre-steady-state target cleavage rate [2] |
| --- | --- | --- |
| UCCUGGUACAGCUUGCAUAGUAAAUAGAAA | 0.081 ± 0.025 |  |
| UCCUGGAUGUCCUUGCAUAGUAUAAUGUUA | 0.0286 ± 0.011 |  |
| UCCUGGUACAGCUUGCAUAGUUUUUACUUA | 0.0154 ± 0.008 |  |
| UCCUCCUACAGCUUGCUAUGUAUUUAGUAA | 0.021 ± 0.0069 |  |
| UCCUGGAUGUGCUUGCAUACUUUUUAGUUA |  | 0.0037 ± 0.0027 |
| UCCUGGAUGUCGAACGUUAGUAUUUACGUUA |  | < 0.0001 |
| UCCUGGAUGUCGUUGCAUAGUAUAUAGUAA | 0.0526 ± 0.018 |  |
| UCCUGCUACAGCUUGCAAUCUAUUUACAAA | 0.00954 ± 0.0044 |  |
| UCCUGGAUCAGGAUGCAUAGUAUUUAGAAA | 0.0525 ± 0.011 |  |
| UCCUGGAUGUCGUUGCAUAGUAUUUAGCUUA | 0.0208 ± 0.0083 |  |
| UCCUGGAUGAGCUAGCAUAGUAUUUACUUA | 0.169 ± 0.042 |  |
| UCCUGGAUGUCGAACGUUAGGUAUUUAGUUA |  | < 0.0001 |
| UCCUGGAUGUCGUAGCAUAGUAUUUAGAUA | 0.0132 ± 0.0048 |  |
| UCCUGGAUGUCGAUGCAUAGUAUUUAGAUA | 0.0384 ± 0.011 |  |
| UCCUGGAUCAGCUUGCAUAGAAUAUAGUUA | 0.042 ± 0.012 |  |
| UCCUGGAACAGCUUGCAUAGAAAUUAGUUA | 0.0351 ± 0.0085 |  |
| UCCUGGAACAGCUUGCAAUCAUAAAUCAAA [g14:g23:cont:t1A] |  | < 0.0001 |
| UCCUGGAUGUGCUUGCAAUGUAUUUAGUUA | 0.0104 ± 0.005 | 0.0111 ± 0.0028 |
| UCCUGGAUCAGCUUGCAUAGUAUUUAGUUC [g2:g22:cont:t1C] | 0.235 ± 0.016 | 0.00817 ± 0.0026 |
